# High-throughput results (PubChem BioAssay)
# TEAD-YAP block: TEAD-YAP interaction inhibition, primary screen, TEAD-YAP interaction inhibitor project, luminescence, HEK-TIYL cells; TEAD-Gal4/YAP UAS-luciferase luminescence; inhibition, % at 9.12 µM; hit rate 1.4% among 640,000; in the data active = inhibition above about 32%
# GPR151 ag: activators of human GPR151, primary screen, cell-based, PathHunter beta-arrestin, luminescence | G-protein coupled receptor 151 (Homo sapiens), Q8TDV0 | PathHunter beta-arrestin GPR151 cells | activation, % at 11.2 µM | hit rate 1% among 650,000 | AID 1508602, 2020; in the data active = activation above about 4.9%
# MITF primary: MITF inhibitors, primary screen, biochemical, AlphaScreen, human | Microphthalmia-associated transcription factor (Homo sapiens), O75030 | AlphaScreen MITF homodimerization, bead proximity signal | inhibition, % at 2.6 µM | hit rate 0.91% among 650,000; in the data active = inhibition above about 50%
# Target sequence (O75030 whole entry, looked up): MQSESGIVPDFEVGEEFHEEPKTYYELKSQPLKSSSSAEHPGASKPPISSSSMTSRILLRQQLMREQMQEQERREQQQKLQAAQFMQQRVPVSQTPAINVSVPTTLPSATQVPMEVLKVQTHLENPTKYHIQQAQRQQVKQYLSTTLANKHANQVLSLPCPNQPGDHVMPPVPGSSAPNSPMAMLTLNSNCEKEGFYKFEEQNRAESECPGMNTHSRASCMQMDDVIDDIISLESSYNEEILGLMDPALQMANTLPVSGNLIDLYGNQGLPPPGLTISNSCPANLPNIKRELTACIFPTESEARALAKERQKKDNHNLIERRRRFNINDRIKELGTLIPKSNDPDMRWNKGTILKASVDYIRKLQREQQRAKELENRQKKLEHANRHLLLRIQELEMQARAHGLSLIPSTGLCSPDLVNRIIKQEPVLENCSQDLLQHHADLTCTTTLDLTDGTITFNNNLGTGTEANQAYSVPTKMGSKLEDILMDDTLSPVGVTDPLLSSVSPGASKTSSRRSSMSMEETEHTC
# FBW7 activator: FBW7 E3 ligase activators, primary screen, biochemical, AlphaScreen, human; F-box/WD repeat-containing protein 7 (Homo sapiens), Q969H0; AlphaScreen FBW7–phospho-cyclin E peptide binding, activator screen; AID 1259310, 2017; normalized activity (activation), % at 26.1 µM; hit rate 0.13% among 650,000; in the data active = normalized activity above about 1.9%;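 also: purified mutant Fbw7 with reduced substrate affinity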
# Hits are given with their value; - = inactive; . = no result given; ! = not confirmed by another sample. Only some compounds are listed: those with a hit (about 3.5% of all), similar ones and a draw of the others.
SMILES,TEAD-YAP block,GPR151 ag,MITF primary,FBW7 activator
CN(C)CCCN(C(=O)/C=C\c1ccc([N+](=O)[O-])cc1)c1nc2c(F)cccc2s1,76,-,-,-
COc1cccc(C(C[N+](=O)[O-])c2c[nH]c3ccccc23)c1 (stereo unspecified),54.0,-,-,-
CC(Oc1cccc(Cl)c1)C(=O)Nc1cccc(F)c1 (stereo unspecified),-,-,-,-
Cc1ccc(C(=O)O/N=C(\N)Cc2ccc([N+](=O)[O-])cc2)cc1C,-,-,-,-
CC1CCN(Cc2cc(Cl)c(O)c3ncccc23)CC1,84.8,-,98.1,-
COc1ccc(NC(=O)COc2c(C)ccc(C)c2C)cc1,46,-,-,-
CCCNc1nc(Nc2ccc3ncccc3c2)nc2c1ncn2-c1ccsc1,48,-,-,-
O=c1nc(N/N=C/c2c[nH]c3ccccc23)cn[nH]1,58,-,-,-
O=C(Cc1ccc(Cl)s1)Nc1cccc(-c2nc3ccccc3o2)c1,-,-,-,-
CCCCNC(=O)/C(=C/c1ccco1)NC(=O)c1ccc(I)cc1,-,-,-,-
CC(C)C[C@H]1NC(=O)[C@@H]2C[C@H](NCc3cn(C)nc3-c3ccccc3)CN2C1=O,-,-,-,2.5
CC(CC(=O)Nc1cc([N+](=O)[O-])ccc1Cl)c1ccccc1 (stereo unspecified),-,-,-,-
Cc1ccc(-c2nc(C(N)=O)c3[nH]c(=O)n(-c4ccc(C)cc4)c3n2)cc1,-,-,-,-
COc1ccc2c(c1)CC(c1nc(Nc3cn[nH]c3)c3ccccc3n1)CO2 (stereo unspecified),-,-,-,-
CCN(CC)CCn1c2ccccc2c2nc3ccccc3nc21,76,-,-,-
CC(=O)C1=C(O)C(=O)N(c2nnn(C)n2)C1c1cccs1 (stereo unspecified),-,-,-,3.6
Cc1ccnc(NC(c2ccco2)c2c(C)[nH]c3ccccc23)c1 (stereo unspecified),38.0,-,-,-
CC(=O)Nc1ccccc1N(C)S(=O)(=O)c1ccc(C)cc1,51,-,-,-
COc1ccc(C(=O)N/N=C/c2cc(OC)c(O)c(OC)c2)cc1OC,-,-,-,-
COc1cc(OC)nc(CSc2ccc(NC(=O)CCl)cc2)n1,36.4,-,-,-
Cc1c(CCC(C)C)c(N2CCN(CCc3ccccc3)CC2)n2c(nc3ccccc32)c1C#N,-,-,-,-
Cn1c2ccccc2c2nnc(N/N=C/c3ccccn3)nc21,35.6,-,-,-
CCN(CC)c1ccc(/C=C2\CCC(C=O)=C2N2CCOCC2)cc1,-,-,-,-
N#CC1=C(SCC(=O)Nc2ccc(Cl)c(Cl)c2)NC(=O)CC1c1cccs1 (stereo unspecified),59,-,-,-
CCNc1cc(N2CCCC2)c2noc3c2c1C(=O)c1ccccc1-3,-,-,-,-
SMILES,TEAD-YAP block,GPR151 ag,MITF primary,FBW7 activator
COc1cc2nc3c4ccccc4n(C(C)C)c3nc2cc1OC,-,-,-,3.7
NC(=O)c1sc2nc3c(c(-c4cccs4)c2c1N)CCC3,44.4,-,-,-
C/C(=N/NC(=O)c1n[nH]c2c1CCCC2)c1cccc(O)c1,-,-,-,-
COc1ccc(C2CC(=O)NC(SCC(=O)Nc3cc(Cl)cc(Cl)c3)=C2C#N)cc1 (stereo unspecified),-,-,-,-
O=C(CCc1ccc(S(=O)(=O)N2CCOCC2)cc1)N/N=C/c1ccc(O)c(O)c1O,-,-,54.1,-
COc1cccc(/C=N/NC(=O)c2cc(-c3ccc(C)cc3)n[nH]2)c1O,79.2,-,62.1,-
CCOC(=O)CSc1ccc(S(=O)(=O)N2CCN(c3cccc(Cl)c3)CC2)cc1[N+](=O)[O-],-,-,-,-
CC(C)n1cnc2c(Nc3ccc4c(c3)OCO4)nc(Nc3ccc(-n4ccnc4)cc3)nc21,39.3,-,-,-
CC(=O)N(C1=C(N2CCCCC2)C(=O)c2ccccc2C1=O)c1ccc(C)cc1,-,-,-,-
CCc1ccccc1OC[C@@H](O)CNC1CCCc2ccccc21 (stereo partly specified),.,-,-,-
CC(=O)c1ccc2c(c1)[C@@H]1C=CC[C@@H]1[C@H](c1ccc(C(=O)O)cc1)N2,-,-,62,-
Oc1c(C(c2ccccn2)N2CCCC2)ccc2cccnc12 (stereo unspecified),67,-,107,-
CCc1cccc(CC)c1NC(=O)c1cc(S(=O)(=O)NCCc2ccc(Cl)cc2)ccc1F,-,-,-,-
CC1=C(C(=O)OC(C)C)C(c2cccs2)C2=C(CC(c3ccccc3)CC2=O)N1 (stereo unspecified),41.8,-,-,-
CCN(CC)c1ccc(/C=C2/SC(=S)N(CCC(=O)OC)C2=O)cc1,61.6,-,-,-
CCN1C(=O)C(=O)N(CC(=O)Nc2ccc3c(c2)OCCO3)C1=O,-,-,-,-
Cn1cccc(C(=O)Nc2ccc(CN3CCN(c4ccccn4)CC3)cc2)c1=O,46.3,-,-,-
O=C(CC1(O)C(=O)Nc2ccccc21)c1ccc2c(c1)CCC2 (stereo unspecified),-,-,-,-
OCCC1CCCCN1c1ccnc2c(-c3ccc(CO)cc3)cnn12 (stereo unspecified),-,-,-,-
COc1cc(C2CC(=O)N3CN(Cc4ccccc4)CSC3=C2C#N)ccc1O (stereo unspecified),-,-,-,-
COc1ccc(-c2cccc(C(=O)NCc3nc4ccccc4[nH]3)c2)cc1,-,-,-,-
Cc1sc(NC(=O)C2(C)CC2(Cl)Cl)c(C(N)=O)c1C (stereo unspecified),-,-,-,-
COc1ccc(-c2nc(NCCN3CCOCC3)c3ncn(-c4ccsc4)c3n2)cn1,35,-,-,-
CCc1ccc(-c2cn3ccc(C)cc3n2)cc1,96,-,-,-
NC(=O)c1ccccc1Nc1cc(NC(=O)Cc2ccc3c(c2)OCO3)ncc1F,-,-,-,-
SMILES,TEAD-YAP block,GPR151 ag,MITF primary,FBW7 activator
CCOC(=O)CSC1=C(C#N)C(c2ccc(C)o2)CC(=O)N1 (stereo unspecified),60,-,-,-
CN1CCN(C2CCN(c3cccc(Cl)c3)CC2)CC1CCO (stereo unspecified),-,-,-,-
Fc1ccccc1CSc1nnnn1-c1ccccc1F,-,-,-,2.3
COc1cc(C(C)=O)ccc1OCC(=O)Nc1nccs1,56,-,-,-
O=C(c1ccccc1)N1CCN(CC2CC3C=CC2C3)CC1 (stereo unspecified),-,-,-,-
Cc1nc(N2CCN(c3ccccn3)CC2)c2c(C)c(C(=O)NC3CCCCCC3)sc2n1,-,-,-,-
COc1ccccc1/C=C/C=N\NC(=O)CCn1cnc2ccccc21,53.5,-,-,-
COc1ccccc1Oc1ccc(C(N)=O)cc1[N+](=O)[O-],-,-,-,-
Cc1ccccc1NC(=S)NCC(c1cccnc1)N1CCOCC1 (stereo unspecified),-,-,-,-
CC(NC(=O)CCl)c1ccc2c(c1)CCCC2 (stereo unspecified),-,-,-,-
COc1ccccc1-c1nc2c(c(SC)n1)Cc1c(CO)cnc(C)c1O2,-,-,-,-
CCOc1ccccc1C(=O)N/N=C/c1cccc(OC)c1O,-,-,-,-
CC(C)(C)c1ccc(OCCNC(=O)c2cncc(Br)c2)cc1,-,-,-,-
CCOC(=O)C1=C(C)NC2=C(C(=O)CC(C)(C)C2)C1c1cccc(OC)c1O (stereo unspecified),-,-,-,1.9
COc1ccc2cc3c(N)nn(C(=O)c4ccc(Br)o4)c3nc2c1,43.3,-,-,-
COc1ccccc1/C=C/c1nn2c(Cn3cnc4ccccc43)nnc2s1,47.9,-,-,-
CCc1cc2c(=O)c(-c3ccc4c(c3)OCCCO4)coc2cc1OC(=O)c1ccco1,44,-,-,-
